Laboratory results reported in ChEMBL document CHEMBL1961873, “Compounds: GSK PKIS; Assays: Nanosyn kinase panel” (2012).

Assays:
[1] = test system: Proto-oncogene tyrosine-protein kinase receptor Ret (Homo sapiens), P07949 [Y791F]; settings: at 1 µM
[2] = biological target: Macrophage-stimulating protein receptor (Homo sapiens) (UniProt Q04912); settings: at 0.1 µM
[3] = biological target: Macrophage-stimulating protein receptor (Homo sapiens) (UniProt Q04912); settings: at 1 µM
[4] = biological target: Proto-oncogene tyrosine-protein kinase ROS (Homo sapiens) (UniProt P08922); settings: at 0.1 µM
[5] = biological target: Proto-oncogene tyrosine-protein kinase ROS (Homo sapiens) (UniProt P08922); settings: at 1 µM
[6] = biological target: Proto-oncogene tyrosine-protein kinase Src (Homo sapiens) (UniProt P12931); settings: at 0.1 µM
[7] = biological target: Proto-oncogene tyrosine-protein kinase Src (Homo sapiens) (UniProt P12931); settings: at 1 µM
[8] = biological target: Tyrosine-protein kinase Srms (Homo sapiens) (UniProt Q9H3Y6); settings: at 0.1 µM
[9] = biological target: Tyrosine-protein kinase Srms (Homo sapiens) (UniProt Q9H3Y6); settings: at 1 µM
[10] = biological target: Tyrosine-protein kinase SYK (Homo sapiens) (UniProt P43405); settings: at 0.1 µM;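 note: reported percentages are mean inhibition values for SYK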

Proto-oncogene tyrosine-protein kinase Src (Homo sapiens), sequence (P12931 2-536 limits assumed): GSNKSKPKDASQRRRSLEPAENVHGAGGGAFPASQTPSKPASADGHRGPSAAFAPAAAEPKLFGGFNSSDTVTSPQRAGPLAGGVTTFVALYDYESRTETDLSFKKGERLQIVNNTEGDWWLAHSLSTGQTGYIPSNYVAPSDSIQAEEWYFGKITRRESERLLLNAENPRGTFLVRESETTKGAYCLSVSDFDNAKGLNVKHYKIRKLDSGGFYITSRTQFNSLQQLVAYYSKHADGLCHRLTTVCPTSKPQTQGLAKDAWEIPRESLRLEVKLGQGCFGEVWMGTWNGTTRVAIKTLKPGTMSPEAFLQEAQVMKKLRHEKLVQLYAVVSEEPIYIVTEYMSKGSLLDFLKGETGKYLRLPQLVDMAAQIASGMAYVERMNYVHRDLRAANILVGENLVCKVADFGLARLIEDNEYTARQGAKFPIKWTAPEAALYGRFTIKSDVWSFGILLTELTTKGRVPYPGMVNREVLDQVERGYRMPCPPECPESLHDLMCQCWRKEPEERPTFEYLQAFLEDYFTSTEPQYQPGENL
Proto-oncogene tyrosine-protein kinase receptor Ret (Homo sapiens), P07949 [Y791F], sequence (P07949 whole entry Y791F): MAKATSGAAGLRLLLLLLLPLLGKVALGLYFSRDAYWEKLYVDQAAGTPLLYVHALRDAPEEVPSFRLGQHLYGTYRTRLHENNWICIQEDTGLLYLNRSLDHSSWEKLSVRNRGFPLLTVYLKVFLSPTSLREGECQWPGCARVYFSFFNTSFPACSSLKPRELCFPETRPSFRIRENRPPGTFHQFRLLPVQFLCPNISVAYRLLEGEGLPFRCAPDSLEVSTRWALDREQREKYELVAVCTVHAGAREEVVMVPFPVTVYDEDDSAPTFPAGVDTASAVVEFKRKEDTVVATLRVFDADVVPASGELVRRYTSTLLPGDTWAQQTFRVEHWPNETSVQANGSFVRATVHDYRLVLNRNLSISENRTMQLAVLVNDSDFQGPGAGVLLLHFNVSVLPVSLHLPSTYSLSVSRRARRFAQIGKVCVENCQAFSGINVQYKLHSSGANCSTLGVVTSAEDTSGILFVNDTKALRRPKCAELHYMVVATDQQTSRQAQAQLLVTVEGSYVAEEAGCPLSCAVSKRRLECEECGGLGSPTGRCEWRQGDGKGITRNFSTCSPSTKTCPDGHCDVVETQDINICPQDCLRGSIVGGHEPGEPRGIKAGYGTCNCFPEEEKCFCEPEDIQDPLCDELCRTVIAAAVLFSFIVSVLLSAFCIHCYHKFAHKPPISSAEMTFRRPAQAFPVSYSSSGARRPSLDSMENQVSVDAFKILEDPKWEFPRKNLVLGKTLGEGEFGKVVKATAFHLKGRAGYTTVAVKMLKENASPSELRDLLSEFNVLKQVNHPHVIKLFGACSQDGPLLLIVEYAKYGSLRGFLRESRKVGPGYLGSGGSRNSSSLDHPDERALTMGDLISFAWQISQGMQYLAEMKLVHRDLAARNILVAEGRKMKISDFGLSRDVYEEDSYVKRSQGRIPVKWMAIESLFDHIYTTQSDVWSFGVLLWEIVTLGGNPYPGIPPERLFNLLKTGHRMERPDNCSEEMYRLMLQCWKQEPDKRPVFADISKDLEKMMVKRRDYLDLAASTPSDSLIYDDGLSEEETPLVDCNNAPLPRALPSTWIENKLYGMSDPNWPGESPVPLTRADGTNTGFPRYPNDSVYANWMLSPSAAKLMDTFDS
Tyrosine-protein kinase Srms (Homo sapiens), sequence (Q9H3Y6 whole entry): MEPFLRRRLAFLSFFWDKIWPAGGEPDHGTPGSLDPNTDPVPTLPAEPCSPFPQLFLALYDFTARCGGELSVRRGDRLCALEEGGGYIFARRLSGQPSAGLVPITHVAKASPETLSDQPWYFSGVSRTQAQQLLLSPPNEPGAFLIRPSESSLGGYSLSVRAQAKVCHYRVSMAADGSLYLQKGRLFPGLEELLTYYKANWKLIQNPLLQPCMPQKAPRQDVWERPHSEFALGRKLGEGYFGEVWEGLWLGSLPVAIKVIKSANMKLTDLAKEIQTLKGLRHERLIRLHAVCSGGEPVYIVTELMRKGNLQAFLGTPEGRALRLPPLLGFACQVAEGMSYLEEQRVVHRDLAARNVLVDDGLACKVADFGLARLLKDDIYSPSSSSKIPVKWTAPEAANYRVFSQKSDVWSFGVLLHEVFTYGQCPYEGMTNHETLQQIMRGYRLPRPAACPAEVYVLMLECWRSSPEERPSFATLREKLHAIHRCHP
Proto-oncogene tyrosine-protein kinase ROS (Homo sapiens), sequence (P08922 whole entry): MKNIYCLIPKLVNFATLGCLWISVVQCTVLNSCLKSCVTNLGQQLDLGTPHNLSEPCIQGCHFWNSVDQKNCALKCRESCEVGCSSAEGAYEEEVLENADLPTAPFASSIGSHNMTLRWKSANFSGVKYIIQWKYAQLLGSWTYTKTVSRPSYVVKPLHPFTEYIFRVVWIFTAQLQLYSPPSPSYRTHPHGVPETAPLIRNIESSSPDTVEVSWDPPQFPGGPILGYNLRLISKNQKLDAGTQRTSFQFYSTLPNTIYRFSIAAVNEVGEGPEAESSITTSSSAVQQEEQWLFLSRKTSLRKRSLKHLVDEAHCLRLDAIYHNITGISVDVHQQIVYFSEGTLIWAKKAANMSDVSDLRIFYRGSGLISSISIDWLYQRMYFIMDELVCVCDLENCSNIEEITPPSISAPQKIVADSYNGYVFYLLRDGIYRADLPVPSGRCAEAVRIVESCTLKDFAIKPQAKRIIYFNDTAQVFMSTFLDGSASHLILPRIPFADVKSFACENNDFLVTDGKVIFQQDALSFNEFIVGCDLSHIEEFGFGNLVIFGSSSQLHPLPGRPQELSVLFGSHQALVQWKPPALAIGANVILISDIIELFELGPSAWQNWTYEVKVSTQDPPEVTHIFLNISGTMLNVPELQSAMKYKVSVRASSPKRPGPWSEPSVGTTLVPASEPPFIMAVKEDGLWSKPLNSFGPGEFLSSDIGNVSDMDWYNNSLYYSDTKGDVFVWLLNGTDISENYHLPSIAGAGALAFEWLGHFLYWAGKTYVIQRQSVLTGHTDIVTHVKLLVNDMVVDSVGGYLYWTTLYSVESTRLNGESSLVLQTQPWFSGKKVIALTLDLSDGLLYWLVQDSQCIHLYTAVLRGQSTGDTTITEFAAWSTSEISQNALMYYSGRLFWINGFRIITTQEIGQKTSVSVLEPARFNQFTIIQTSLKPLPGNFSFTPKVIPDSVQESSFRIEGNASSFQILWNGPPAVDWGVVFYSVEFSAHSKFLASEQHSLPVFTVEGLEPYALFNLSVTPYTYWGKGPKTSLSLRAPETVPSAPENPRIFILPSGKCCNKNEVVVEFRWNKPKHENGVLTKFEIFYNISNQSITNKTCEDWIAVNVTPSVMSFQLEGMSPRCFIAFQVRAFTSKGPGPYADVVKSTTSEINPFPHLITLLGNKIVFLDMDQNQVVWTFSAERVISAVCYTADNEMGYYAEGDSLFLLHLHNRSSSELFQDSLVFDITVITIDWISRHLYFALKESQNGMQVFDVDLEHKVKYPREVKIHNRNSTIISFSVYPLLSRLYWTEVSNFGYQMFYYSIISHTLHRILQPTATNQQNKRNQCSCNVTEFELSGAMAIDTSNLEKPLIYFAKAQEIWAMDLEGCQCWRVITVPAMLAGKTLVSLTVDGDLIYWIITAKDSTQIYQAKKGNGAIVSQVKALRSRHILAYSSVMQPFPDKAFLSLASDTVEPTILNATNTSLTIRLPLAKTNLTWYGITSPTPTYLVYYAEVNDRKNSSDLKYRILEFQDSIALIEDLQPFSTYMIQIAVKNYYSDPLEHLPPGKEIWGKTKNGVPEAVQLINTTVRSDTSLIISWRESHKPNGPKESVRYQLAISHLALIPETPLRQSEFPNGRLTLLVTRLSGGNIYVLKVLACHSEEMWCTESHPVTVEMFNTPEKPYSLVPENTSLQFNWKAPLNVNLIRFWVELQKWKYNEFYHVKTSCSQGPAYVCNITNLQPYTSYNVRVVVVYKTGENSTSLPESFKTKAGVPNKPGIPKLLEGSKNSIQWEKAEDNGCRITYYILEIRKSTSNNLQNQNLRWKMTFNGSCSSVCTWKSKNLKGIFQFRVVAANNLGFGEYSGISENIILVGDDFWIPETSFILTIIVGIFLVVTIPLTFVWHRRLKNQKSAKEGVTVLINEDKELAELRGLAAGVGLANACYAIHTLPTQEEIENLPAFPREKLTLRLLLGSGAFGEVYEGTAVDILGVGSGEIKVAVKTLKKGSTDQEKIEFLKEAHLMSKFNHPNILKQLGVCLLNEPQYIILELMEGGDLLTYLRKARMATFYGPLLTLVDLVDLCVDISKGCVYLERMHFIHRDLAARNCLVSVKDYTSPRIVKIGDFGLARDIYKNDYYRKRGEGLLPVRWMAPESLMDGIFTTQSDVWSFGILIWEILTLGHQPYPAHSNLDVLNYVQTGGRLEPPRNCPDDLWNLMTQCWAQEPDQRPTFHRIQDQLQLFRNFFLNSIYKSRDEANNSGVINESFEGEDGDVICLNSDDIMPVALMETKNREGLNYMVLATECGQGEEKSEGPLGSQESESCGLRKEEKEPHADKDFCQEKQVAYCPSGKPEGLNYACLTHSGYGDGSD

Structure (SMILES) | inhibition [1] [%] | inhibition [2] [%] | inhibition [3] [%] | inhibition [4] [%] | inhibition [5] [%] | inhibition [6] [%] | inhibition [7] [%] | inhibition [8] [%] | inhibition [9] [%] | inhibition [10] [%]
COc1cc(/C=N/Nc2ncnc3c2cnn3C(C)C)ccc1O | 78.1 | 8.98 | 17.9 | 11.9 | 37.5 | 20.8 | 72.7 | 1.16 | 4.98 | -1.05
CN(c1ccc(NC(=O)Nc2ccc(OC(F)(F)F)cc2)cc1)c1ccnc(Nc2cccc(S(N)(=O)=O)c2)n1 | 92.1 | 54.3 | 90.5 | 15.2 | 66.9 | 41.9 | 86.5 | 0.09 | 14.3 | -1.49
CCn1c(-c2nonc2N)nc2ccc(F)cc21 | 11.3 | 0.5 | 6.19 | 5.7 | 8.6 | 4.3 | 9.9 | -2.63 | -0.49 | 3.17
Cc1ccc(NC(=O)CC2CC2)cc1-c1ccc(C(=O)NCC2CC2)cc1 | 28.8 | -0.78 | 1.45 | 4.69 | 8.56 | 4.43 | 8.28 | 0.3 | 5.61 | -2.32
CCCN1CCCC(c2ccc(Nc3nc(Nc4cc(F)ccc4C(N)=O)c4cc[nH]c4n3)c(OC)c2)C1 (stereo unspecified) | 23.6 | 0.58 | 13.1 | 63.8 | 81.2 | -0.17 | 14.6 | 1.99 | 22.1 | –
CN(C)C(=O)O[C@@H]1CN[C@@H](C#Cc2cc3ncnc(Nc4ccc(OCc5cccc(F)c5)c(Cl)c4)c3s2)C1 | 0.86 | -3.14 | -2.46 | 1.04 | 4.92 | 3.94 | 3.62 | -1.8 | -0.67 | 6.58
CC(C)c1ccc2c(c1)NC(=O)/C2=N/Nc1ccc(S(N)(=O)=O)cc1 | 30.7 | 1.23 | -1.8 | 0.66 | 3.01 | 3.8 | 14 | 0.59 | 0.2 | 1.61
O=C1Nc2ccccc2/C1=C/Nc1ccc2[nH]c(=O)[nH]c2c1 | 67 | 5.9 | 10.9 | 3.89 | 11.8 | 5.5 | 31 | -2.08 | 3.2 | 3.76
N#Cc1cccc(Nc2nccc(-c3cnn4ncccc34)n2)c1 | 37.3 | -3.06 | 15.6 | 32.1 | 74.2 | 14.3 | 66 | 1.1 | 14.7 | –
O=C1Nc2ccc(-c3cccnc3)cc2C1=Cc1cc(Br)c(O)c(Br)c1 | 1.19 | -1.31 | 8.32 | 8.46 | 18.3 | 2.96 | 12.1 | 12.3 | 57.9 | -3.33
CCS(=O)(=O)c1ccc(OC)c(Nc2nccc(N(C)c3ccc4c(C)n[nH]c4c3)n2)c1 | 80.2 | 2.28 | 11.8 | 12.1 | 51.3 | 42.5 | 81.2 | 11.4 | 50.3 | -1.92
Nc1ccc(C#Cc2cncnc2Nc2ccc(OCc3cccc(F)c3)c(Cl)c2)cc1 | 4.06 | 7.87 | 1.71 | 1.61 | 3.55 | 5.95 | 3.71 | -2.09 | -0.77 | -0.35
N#Cc1c(NC(=O)c2ccccc2F)sc2c1CCCC2 | 1.78 | -0.97 | -3.33 | 1.04 | 0.32 | -4.11 | -4.48 | 2.55 | 1.79 | 0.7
FC(F)(F)c1ccc(-c2nn3ncccc3c2-c2ccnc(Nc3ccc4c(c3)OCCO4)n2)cc1 | 43.9 | 11.8 | 0.63 | 7.87 | 9.43 | 0.84 | 15.8 | 8.49 | 8.73 | 3.37
Nc1nccc(C#Cc2cncnc2Nc2ccc(OCc3cccc(F)c3)c(Cl)c2)n1 | 10.5 | -0.99 | 9.09 | 7.35 | 16.2 | 0.36 | 7.62 | 0.29 | -3.68 | -6.1
CN1CCN(C(=O)c2ccc(NC(=O)Nc3ccc(N(C)c4ccnc(Nc5ccc(CS(C)(=O)=O)cc5)n4)cc3)cc2)CC1 | 82.8 | 18.6 | 58.6 | 14.6 | 54.1 | 10.7 | 42.2 | 0.11 | 5.6 | -0.89
NS(=O)(=O)c1ccc(-c2cc3ccncc3cc2OCc2ccccc2)cc1 | 8.79 | 3.44 | 8.77 | 5.03 | 11 | -0.21 | 6.83 | 0.62 | 1.62 | 2.96
OCc1ccc(-c2nc(-c3ccccn3)c(-c3ccc4c(c3)OCO4)[nH]2)cc1 | 6.59 | -1.95 | -0.55 | 6.84 | 8.11 | -0.99 | 10.6 | 0.43 | -1.19 | -7.53
CC(C)c1ccc(Nc2nccc(-c3cnn4ncccc34)n2)cc1 | 13.4 | 1.98 | 16.8 | 19.2 | 62.4 | 1.55 | 13.4 | 1.68 | 3.15 | -6.64
CN(C)c1cc2c(Nc3ccc4c(cnn4Cc4ccccc4)c3)ncnc2cn1 | 34.4 | 1.53 | 0.62 | 2.34 | 2.03 | 3.91 | 13.1 | -0.2 | 1.29 | 0.89

Structure (SMILES) | inhibition [1] [%] | inhibition [2] [%] | inhibition [3] [%] | inhibition [4] [%] | inhibition [5] [%] | inhibition [6] [%] | inhibition [7] [%] | inhibition [8] [%] | inhibition [9] [%] | inhibition [10] [%]
NC(=O)c1cccc(Nc2nccc(Nc3cccc(F)c3)n2)c1 | 37.9 | -6.8 | 5.75 | 18.8 | 60.8 | 16.7 | 64.8 | 1.56 | 5.6 | 0.43
COC(=O)Nc1nc2cc(Oc3ccc(NC(=O)Nc4cccc(Br)c4)cc3)ccc2[nH]1 | 84.4 | 1.47 | 2.5 | 4.26 | 3.1 | 3.27 | 6.9 | 2.26 | 3.49 | -1.46
COc1cc2ncn(-c3cc(OCc4ccccc4S(C)(=O)=O)c(C#N)s3)c2cc1OC | 59.1 | -3.29 | 8.3 | 27.4 | 68.7 | 3.54 | 50.1 | 2.07 | 26.9 | -8.27
Cc1ccc2c(-c3ccnc(Nc4cccc(C(F)(F)F)c4)n3)c(-c3ccccc3)nn2n1 | 37.9 | 2.85 | 13.6 | 7.31 | 9.43 | 25.3 | 72.9 | 1.71 | 22.1 | 0.45
NS(=O)(=O)c1cccc(Nc2cc(-c3ccc(F)cc3)n[nH]2)c1 | 23.6 | -6.54 | 8.51 | 4.34 | 4.36 | 3.21 | 10.4 | -0.24 | 2.26 | -3.53
COc1cccc(-n2ncc3c(N/N=C/c4ccc(C)cc4)ncnc32)c1 | 13.9 | 2.1 | 9.64 | 14.2 | 38.4 | 14.2 | 32.9 | -2.37 | -0.01 | 0.52
c1ccc(Nc2ncc(-c3ccccc3)o2)cc1 | 11.5 | 8.13 | 9.16 | 7.47 | 5.92 | 9.27 | 14.3 | 0.17 | 2.19 | 1.8
Cc1ccc2c(-c3ccnc(Nc4ccc5c(c4)OCCO5)n3)c(-c3ccc(C(F)(F)F)cc3)nn2n1 | 5.72 | -0.07 | 4.33 | 1.22 | 2.46 | 1.69 | 5.52 | -0.03 | 0.07 | -0.8
COc1cc(Nc2nccc(-c3cnn4ncccc34)n2)cc(OC)c1 | 33.6 | 4 | 22.3 | 57 | 87 | 17.1 | 63.9 | 0.34 | 6.85 | -0.4
C[C@@H](Oc1cc(-n2cnc3ccc(OCC4CCN(C)CC4)cc32)sc1C(N)=O)c1ccccc1C(F)(F)F | 18.4 | -0.38 | 9.36 | 0.2 | 7.21 | -1.27 | 21.3 | 1.72 | 2.5 | 0.48
CN(C)C(=O)O[C@H]1CN[C@H](C#Cc2cc3ncnc(Nc4ccc(OCc5cccc(F)c5)c(Cl)c4)c3s2)C1 | 9.1 | 1.31 | 5.82 | 4.25 | 4.65 | 3.86 | 6.56 | 0.59 | 0.93 | -7.75
C[C@@H](Oc1cc(-n2cnc3ccc(OC[C@@H](O)CO)cc32)sc1C(N)=O)c1ccccc1Cl | 10.8 | -4.17 | 6.85 | 1.32 | 11.6 | 3.67 | 5.14 | 0.51 | 2.19 | 1.72
NS(=O)(=O)c1ccc(Nc2cc(-c3cccc(O)c3)n[nH]2)cc1 | 26.2 | 5.75 | 0.78 | 6.66 | 12.1 | 3.91 | 11.9 | -2.79 | -7.29 | -3.9
COc1cc2ncnc(Nc3ccc4c(cnn4Cc4ccccc4)c3)c2cc1OC | 40 | 3.2 | 2.02 | 6.51 | 4.63 | 10.1 | 41.8 | 0.35 | 4.63 | 4.44
CN(C)CCCn1c(-c2nonc2N)nc2cnccc21 | 8.31 | 1.31 | 3.53 | 5.53 | 4.62 | 2.96 | 6.8 | -0.98 | -4.16 | -4.3
[O-][S+]1CCN(Cc2ccc(-c3ccc4ncnc(Nc5ccc(OCc6ccccc6)c(Cl)c5)c4c3)o2)CC1 | 5.41 | 1.76 | 1.89 | 2.65 | 3.8 | 1.76 | 6.34 | -2.27 | -2 | 1.18
COc1ccc(-c2nn3ncccc3c2-c2ccnc(Nc3cccc(C(F)(F)F)c3)n2)cc1 | 6.6 | 0.53 | -3.48 | 2.58 | 4.13 | 6.2 | 10 | -1.6 | 1.75 | -1.06
COC(=O)c1cncc(/C=C/c2c(C)cc(O)cc2C)c1 | 15.2 | -3.36 | 7.09 | – | 6.7 | 11.8 | 38.2 | 0.39 | 12.7 | -5.74
c1ccc(Cc2nc3ccc(Nc4ncnc5ccccc45)cc3[nH]2)cc1 | 6.8 | 4.08 | 5.82 | 4.22 | – | 0.79 | 12.8 | -1.79 | -2.82 | 8.94
